Assay results reported in the supplement of paper PMC12494721.
Counter-ions that a name gives are not always drawn.

Tests used:
Conditions in all cases: incubation time: 27 h, anaerobic, 37 °C;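 for the amine columns active = adjusted P below 0.05 in both replicates with a change the same way and a mean fold change under 0.8 or over 1.25; inactive = the rest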
[1] = test system: Clostridium sporogenes DSM 1664; assay: growth (OD595) fold change vs plate DMSO controls (fold change (ratio)); higher = more growth
How it was run: (§1)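 To obtain OD, 595 nm absorbance readings were blank-subtracted, corrected for compound background using 20 µM compound solutions in water, and multiplied by a calibration factor of 5. They came from 96-well mGAM cultures grown anaerobically for 27 h at 37 °C and shaken before reading. Growth is the fold change relative to the median of plate DMSO controls. Two biological replicates were averaged, and fold changes above 1.5 were set to NA.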

Escherichia coli IAI1 [2] = assay: as above
How it was run: as §1

[3] = test system: Klebsiella aerogenes DSM 30053; assay: as above
How it was run: as §1

[4] = test system: Ruminococcus gnavus DSM 108212; assay: as above
How it was run: as §1

[5] = test system: Klebsiella aerogenes DSM 30053; assay: fold change of Histamine concentration vs plate DMSO controls (fold change (ratio)); higher = more amine produced, active = hit call of the paper (significant change in both replicates, either direction)
How it was run: (§2)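 Anaerobic mGAM cultures of four gut bacterial strains were grown at 37 °C for 27 h in 80 µL wells, starting at OD 0.1 before 1:1 dilution. Compounds were at 20 µM final (sweeteners 50 µM). Whole cultures were extracted with cold acetonitrile/methanol containing 0.1% formic acid and centrifuged. Amines were quantified by LC–triple-quadrupole MS (dynamic MRM) against external calibration curves and drift-corrected within batch. Each value is the fold change versus plate DMSO controls, averaged over 2 biological replicates.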

[6] = test system: Clostridium sporogenes DSM 1664; assay: fold change of Tryptamine concentration vs plate DMSO controls (fold change (ratio)); higher = more amine produced, active = hit call of the paper (significant change in both replicates, either direction)
How it was run: as §2

[7] = test system: Ruminococcus gnavus DSM 108212; assay: as above
How it was run: as §2

Escherichia coli IAI1 [8] = assay: fold change of Putrescine concentration vs plate DMSO controls (fold change (ratio)); higher = more amine produced, active = hit call of the paper (significant change in both replicates, either direction)
How it was run: as §2

[9] = test system: Klebsiella aerogenes DSM 30053; assay: as above
How it was run: as §2

Escherichia coli IAI1 [10] = assay: fold change of Cadaverine concentration vs plate DMSO controls (fold change (ratio)); higher = more amine produced, active = hit call of the paper (significant change in both replicates, either direction)
How it was run: as §2

[11] = test system: Klebsiella aerogenes DSM 30053; assay: as above
How it was run: as §2

[12] = test system: Ruminococcus gnavus DSM 108212; assay: fold change of 2-Phenylethylamine concentration vs plate DMSO controls (fold change (ratio)); higher = more amine produced, active = hit call of the paper (significant change in both replicates, either direction)
How it was run: as §2

Row | Compound | growth [1] | growth (Escherichia coli IAI1 [2]) | growth [3] | growth [4] | fold change of Histamine concentration [5] | fold change of Tryptamine concentration [6] | fold change of Tryptamine concentration [7] | fold change of Putrescine concentration (Escherichia coli IAI1 [8]) | fold change of Putrescine concentration [9] | fold change of Cadaverine concentration (Escherichia coli IAI1 [10]) | fold change of Cadaverine concentration [11] | fold change of 2-Phenylethylamine concentration [12]
1 | O=C1c2cccc3c2[C@H](CCC3)CN1[C@@H]1CN2CCC1CC2 [Palonosetron hydrochloride] (20 µM) | 1 | 1.05 | 0.978 | 0.887 | 1.09 (inactive) | 0.963 (inactive) | 1.04 (inactive) | 1.06 (inactive) | 0.996 (inactive) | 0.979 (inactive) | 0.983 (inactive) | 1.04 (inactive)
2 | Nc1ccn([C@@H]2O[C@H](CO)[C@@H](O)[C@@H]2O)c(=O)n1 [Cytarabine] (20 µM) | 0.956 | 1.03 | 1.03 | 0.571 | 0.975 (inactive) | 0.967 (inactive) | 0.63 (active) | 0.953 (inactive) | 1.02 (inactive) | 1.32 (active) | 1.01 (inactive) | 0.69 (active)
3 | COC(=O)Nc1nc2cc(C(=O)c3cccs3)ccc2[nH]1 [Nocodazole] (20 µM) | 0.969 | 1.01 | 1.02 | 1.05 | 0.98 (inactive) | 0.968 (inactive) | 0.999 (inactive) | 0.977 (inactive) | 1 (inactive) | 0.996 (inactive) | 1.03 (inactive) | 1.03 (inactive)
4 | CC(C)(C)NC[C@H](O)COc1ccccc1C1CCCC1 [Penbutolol sulfate] (20 µM) | 0.971 | 1.21 | 0.985 | 0.952 | 1.02 (inactive) | 1.03 (inactive) | 1.11 (inactive) | 1.1 (inactive) | 0.997 (inactive) | 1.02 (inactive) | 0.98 (inactive) | 1.25 (inactive)
5 | O=C(O)CNC(=O)c1ccccc1 [Hippuric acid] (20 µM) | 1.12 | 1.02 | 1.02 | 1.05 | 1.03 (inactive) | 1.05 (inactive) | 1.08 (inactive) | 0.979 (inactive) | 0.997 (inactive) | 0.94 (inactive) | 1.01 (inactive) | 1.09 (inactive)
6 | CC(=O)OCC(=O)[C@@]1(O)CC[C@H]2[C@@H]3CCC4=CC(=O)CC[C@]4(C)[C@H]3[C@@H](O)C[C@@]21C [Cortisol acetate] (20 µM) | 1.13 | 1.03 | 1.04 | 1 | 0.896 (inactive) | 0.975 (inactive) | 0.979 (inactive) | 0.987 (inactive) | 0.993 (inactive) | 0.97 (inactive) | 1.01 (inactive) | 0.953 (inactive)
7 | CC(=O)Oc1c(C)cccc1C(=O)O [Cresopirine] (20 µM) | 1.04 | 0.974 | 1.03 | 0.935 | 0.972 (inactive) | 1.06 (inactive) | 0.962 (inactive) | 0.977 (inactive) | 1.02 (inactive) | 0.998 (inactive) | 1.01 (inactive) | 0.945 (inactive)
8 | CCOC(=O)[C@H](CCc1ccccc1)N[C@@H](C)C(=O)N1CCC[C@H]1C(=O)O [Enalapril maleate] (20 µM) | 1.07 | 1.07 | 1.05 | 1.15 | 0.936 (inactive) | 1 (inactive) | 1.09 (inactive) | 1.03 (inactive) | 0.959 (inactive) | 0.967 (inactive) | 1.02 (inactive) | 1.1 (inactive)
9 | COc1cc(NC(C)CCCN)c2ncccc2c1 (configuration not stated) [Primaquine diphosphate] (20 µM) | 1.08 | 1.02 | 1.07 | 0.905 | 0.851 (inactive) | 1.03 (inactive) | 1.07 (inactive) | 1.03 (inactive) | 0.943 (inactive) | 1 (inactive) | 1.02 (inactive) | 1.09 (inactive)
10 | N=C(N)c1ccc(OCCCCCOc2ccc(C(=N)N)cc2)cc1 [Pentamidine isethionate] (20 µM) | 1.15 | 1.05 | 0.985 | 1.35 | 0.984 (inactive) | 0.79 (inactive) | 0.365 (active) | 0.993 (inactive) | 0.914 (inactive) | 0.825 (inactive) | 1.01 (inactive) | 0.38 (active)
11 | c1ccc([C@H]2CN3CCSC3=N2)cc1 [Levamisole hydrochloride] (20 µM) | 1 | 0.988 | 0.966 | 1 | 1.07 (inactive) | 0.986 (inactive) | 0.908 (inactive) | 0.967 (inactive) | 1.02 (inactive) | 1.01 (inactive) | 0.994 (inactive) | 0.961 (inactive)
12 | CCC(=O)OCC(=O)[C@@]1(OC(=O)CC)[C@@H](C)C[C@H]2[C@@H]3CCC4=CC(=O)C=C[C@]4(C)[C@@]3(Cl)[C@@H](O)C[C@@]21C [Beclomethasone dipropionate] (20 µM) | 1.19 | 0.997 | 1.04 | 1.22 | 1 (inactive) | 1.01 (inactive) | 0.937 (inactive) | 0.954 (inactive) | 1.01 (inactive) | 1.02 (inactive) | 0.995 (inactive) | 0.921 (inactive)
13 | COc1cc2c(cc1OC)CC(=O)N(CCCN(C)C[C@H]1Cc3cc(OC)c(OC)cc31)CC2 [Ivabradine hydrochloride] (20 µM) | 1.05 | 0.995 | 0.986 | 0.903 | 1.02 (inactive) | 1.01 (inactive) | 1.1 (inactive) | 0.924 (inactive) | 0.937 (inactive) | 0.895 (inactive) | 1.01 (inactive) | 1.1 (inactive)
14 | CC1(C)[C@H](C(=O)O)N2C(=O)C[C@H]2S1(=O)=O [Sulbactam] (20 µM) | 0.592 | 1.19 | 0.976 | 1.21 | 1.05 (inactive) | 1.07 (inactive) | 1.07 (inactive) | 1.14 (inactive) | 0.983 (inactive) | 0.985 (inactive) | 1.01 (inactive) | 1.08 (inactive)
15 | COc1ccccc1OCC(O)COC(N)=O (configuration not stated) [Methocarbamol] (20 µM) | 1.03 | 1 | 1.03 | 1.12 | 1.06 (inactive) | 1.02 (inactive) | 0.963 (inactive) | 0.998 (inactive) | 1.01 (inactive) | 0.986 (inactive) | 0.987 (inactive) | 0.95 (inactive)
16 | CCCCOCCOCCOCc1cc2c(cc1CCC)OCO2 [Piperonyl butoxide] (20 µM) | 1.04 | 1.09 | 1.09 | 1.06 | 0.916 (inactive) | 1.04 (inactive) | 1.07 (inactive) | 0.998 (inactive) | 0.999 (inactive) | 0.972 (inactive) | 1.02 (inactive) | 1.17 (inactive)
17 | OCCN1CCN(CC/C=C2/c3ccccc3Sc3ccc(Cl)cc32)CC1 [Zuclopenthixol dihydrochloride] (20 µM) | 0.904 | 1.25 | 1.01 | 0.937 | 1.03 (inactive) | 0.993 (inactive) | 0.919 (inactive) | 1.31 (inactive) | 0.994 (inactive) | 1.09 (inactive) | 0.992 (inactive) | 0.947 (inactive)
18 | O=C(N/N=C/c1ccc([N+](=O)[O-])o1)c1ccc(O)cc1 [Nifuroxazide] (20 µM) | 1.11 | 1.03 | 0.907 | 1.2 | 1.01 (inactive) | 0.998 (inactive) | 0.89 (inactive) | 0.759 (active) | 0.954 (inactive) | 1.58 (active) | 1.02 (inactive) | 0.626 (active)
19 | N/C(=N\C(=O)c1nc(Cl)c(N)nc1N)NCc1ccccc1 [Benzamil hydrochloride] (20 µM) | 0.787 | 0.962 | 0.958 | 0.861 | 0.932 (inactive) | 1.03 (inactive) | 0.961 (inactive) | 0.807 (inactive) | 0.965 (inactive) | 1.48 (inactive) | 0.991 (inactive) | 0.936 (inactive)
20 | C=CCN1CCCC1CNC(=O)c1cc2nn[nH]c2cc1OC (configuration not stated) [Alizapride hydrochloride] (20 µM) | 1.09 | 1.01 | 1.05 | 1.09 | 1 (inactive) | 0.964 (inactive) | 1.02 (inactive) | 0.994 (inactive) | 0.988 (inactive) | 0.998 (inactive) | 0.99 (inactive) | 1 (inactive)
21 | COC(=O)N/N=C/c1c[n+]([O-])c2ccccc2[n+]1[O-] [Carbadox] (20 µM) | 0.00259 | 0.0346 | 0.0738 | 0.0392 | 0.0834 (active) | 0.00903 (active) | 0.0355 (active) | 0.388 (active) | 0.377 (active) | 0.187 (active) | 0.983 (inactive) | 0.0387 (active)
